# MIN6 prolif: inducers of MIN6 beta-cell proliferation, primary screen, ATP luminescence, uHTS; MIN6 cells proliferation, ATPlite luminescence, 48 h; cells starved in 0.2% serum; 100% = growth in 10% serum; proliferation, % at 10 µM; actives 0.29% (n = 330,000);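 active means compounds whose signal lies at least 3.5 SD above the mean of all wells on their plate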;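 further: 0% = DMSO-treated cells in low-serum medium and 100% = 10% serum control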
# APOBEC3A inh: APOBEC3A ssDNA deaminase inhibitors, primary screen, selectivity assay for APOBEC3G inhibitor project, biochemical, FAM/TAMRA oligo cleavage fluorescence. inhibition, % at 20 µM. actives 0.41% (n = 330,000). recombinant A3A, FAM/TAMRA ssDNA deamination fluorescence. DNA dC->dU-editing enzyme APOBEC-3A (Homo sapiens), P31941;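 active means at least 40% inhibition at 20 µM here, with at most 30% in a related deaminase screen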;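 further: plate controls were A3A with DMSO for no effect and wells lacking A3A enzyme for full effect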
# Target sequence (P31941 whole entry, looked up): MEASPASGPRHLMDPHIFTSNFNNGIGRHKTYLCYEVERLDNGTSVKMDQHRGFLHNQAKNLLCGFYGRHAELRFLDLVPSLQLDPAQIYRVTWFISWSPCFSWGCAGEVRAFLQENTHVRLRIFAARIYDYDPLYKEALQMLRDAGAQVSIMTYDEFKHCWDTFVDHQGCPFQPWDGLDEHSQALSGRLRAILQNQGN
# A3G deaminase: APOBEC3G DNA deaminase inhibitors, primary screen, biochemical, fluorescence, single-stranded DNA substrate, uHTS; DNA dC->dU-editing enzyme APOBEC-3G (Homo sapiens), Q9HC16; recombinant A3G, ssDNA deamination FAM/TAMRA fluorescence; inhibition, % at 20 µM; actives 0.28% (n = 330,000);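 active means inhibition of at least 40% at 20 µM, with no more than 30% in the related APOBEC3A deaminase screen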;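 further: plate controls were DMSO wells with A3G for no effect and wells lacking A3G enzyme for full effect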
# Target sequence (Q9HC16 whole entry, looked up): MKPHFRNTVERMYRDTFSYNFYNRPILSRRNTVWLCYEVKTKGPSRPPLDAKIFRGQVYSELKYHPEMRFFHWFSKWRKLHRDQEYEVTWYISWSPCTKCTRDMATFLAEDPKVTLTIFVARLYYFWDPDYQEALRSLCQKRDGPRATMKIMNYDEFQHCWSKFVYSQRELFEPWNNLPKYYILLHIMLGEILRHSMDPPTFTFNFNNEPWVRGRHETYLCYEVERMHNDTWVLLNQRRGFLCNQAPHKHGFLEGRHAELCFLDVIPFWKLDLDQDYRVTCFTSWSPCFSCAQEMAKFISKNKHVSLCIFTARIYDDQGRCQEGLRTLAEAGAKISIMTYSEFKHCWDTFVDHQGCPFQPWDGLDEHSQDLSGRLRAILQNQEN
# A1 inh: caspase 3/7 activation in MEF A1-2A-BIM cells, primary screen, A1 inhibitor project, cell-based, luminescence, HTS; caspase activation, % (test concentration not listed); Caspase-Glo 3/7 luminescence, 3 h; percent of clofoctol response, vehicle zero; actives 0.066% (n = 330,000);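 active means over half of replicate activation scores above 10%, or exactly half above 10 with the replicate mean above 10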
# A3A conf: APOBEC3A deaminase inhibitors, retest, confirmation, selectivity assay for APOBEC3G inhibitor project, biochemical, single concentration, fluorescence readout | recombinant A3A, ssDNA deaminase UDG fluorescence assay | inhibition, % at 20 µM | actives 63% (n = 1,400) | shares compounds with APOBEC3A inh;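 active means inhibition reaching a set limit, 80% of the first screen's cutoff, at 20 µM in any replicate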;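 further: plate controls were DMSO wells with A3A for no effect and wells lacking A3A enzyme for full effect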
# UDG A3A counter: E. coli UDG inhibitors, confirmation, counter-screen for APOBEC3A inhibitor project, biochemical, single concentration, fluorescence, FAM/TAMRA oligo; shares compounds with APOBEC3A inh; UDG counterscreen, FAM/TAMRA uracil oligo fluorescence; inhibition, % at 20 µM; 1,000 tested, under 10 active; AID 504714, 2011; call rule not given here
# Starred values were filed as active, the others as inactive; x = no result given. Compounds with a hit are over-represented: about 1.1% of the library has one in this group of screens.
SMILES,MIN6 prolif,APOBEC3A inh,A3G deaminase,A1 inh,A3A conf,UDG A3A counter
CCn1c(/C=C/c2cc[n+](C)cc2)nc2ccccc21,-2,53*,11,2,47*,x
Cc1cc(C(F)(F)F)nn1Cc1n[nH]c(=S)n1-c1ccc(F)cc1,0,-3,10,0,x,x
O=C(CSC1=NCCS1)NC1CCCCC1,0,49*,8,0,52*,0
O=C(CC12CCC(CC1)C2)NCc1ccc2c(c1)OCO2,-2,44*,-3,0,-4,-1
Cc1ccccc1C(=O)NNC1=NCCC1,-2,0,-4,-1,x,x
Cc1cc(/C=C2\SC(=O)N(C)C2=O)c(C)n1-c1ccc(O)cc1,-5,-6,-2,-1,x,x
COC(=O)C1=C(C)N(Cc2ccccc2)C(=NCC2CC2)N[C@H]1c1ccccc1,-5,39,7,-1,x,x
COc1cccc(C(=O)C[n+]2ccccc2/C=N/O)c1,-1,1,-8,-1,x,x
Cc1ccccc1CSCC(=O)Nc1ccccc1Br,-2,72*,16,3,11,x
Cc1ccc(OCCSc2nc3ccccc3n2CC(=O)O)cc1,-2,3,4,0,x,x
CC(C)(CNC(=O)c1cccs1)N1CCOCC1,0,-4,-8,1,x,x
COC(=O)c1ccc(NC(=O)C2CCN(S(C)(=O)=O)CC2)cc1,-2,-4,-6,1,x,x
Cn1nc([N+](=O)[O-])nc1S(C)(=O)=O,-5,88*,10,x,88*,-4
CC(=O)Nc1cc(-c2ccccc2)ccc1O,-4,47*,16,0,60*,-3
COc1ccc(N2CCN(C(=O)CCNC(=O)Cn3ccc4ccccc4c3=O)CC2)cc1,2,-1,-3,0,x,x
CCOC(=O)c1sc(NC(=S)NC(=O)c2ccco2)nc1C,-2,-5,-11,0,x,x
CC(=O)N1CCN(c2ccc([N+](=O)[O-])cc2)CC1,0,3,-6,-3,x,x
Cc1ccc(NC(=O)CN2C(=O)S/C(=C/c3ccc(-c4cc(C(=O)O)ccc4C)o3)C2=O)cc1C,-5,63*,12,0,43*,-4
CC1(C)CC(=O)C(C(=O)C2CCN(S(=O)(=O)c3ccccc3)CC2)C(=O)C1,-1,47*,-7,1,-5,1
COc1ccc(/C=N/Nc2nc(N3CCCC3)nc(N3CCCC3)n2)cc1,x,x,x,0,x,x
CNc1c(NS(=O)(=O)c2cc(Cl)ccc2OC)c(=O)oc2ccccc12,0,-2,-4,0,x,x
C[n+]1ccc(C(=O)Nc2ccccc2Cl)cc1,4,73*,14,0,69*,-2
c1ccc(CCc2nn3c(-c4ccncc4)nnc3s2)cc1,1,7,17,0,x,x
O=C(c1ccc(=O)oc1)N1CCCc2ccccc21,-3,71*,15,0,60*,x
O=c1[nH]c(N/N=C/c2cc3c(cc2[N+](=O)[O-])OCO3)nc2ccccc12,-1,44*,16,0,71*,-4
SMILES,MIN6 prolif,APOBEC3A inh,A3G deaminase,A1 inh,A3A conf,UDG A3A counter
c1ccc(SSc2ccccc2)cc1,-8,1,-1,0,x,x
Cc1ccc(/C=C/c2ccc(N(C)C)cc2)[n+](C)c1,-5,60*,6,-1,67*,-3
Cc1nnsc1C(=O)N1CCCC(Nc2ccc(F)c(F)c2)C1 (stereo not drawn),6,-2,-7,-1,x,x
COc1cc(Cl)c(C)cc1NC(=O)CSc1sc2c(O)cc(=O)[nH]c2c1C#N,-1,69*,26,0,18*,1
CCCC[n+]1ccn(-c2nc3c([N+](=O)[O-])cccc3n2C)c1,-3,68*,17,0,78*,x
CN(C)C(=O)CCc1ccc2c3c([nH]c2c1)[C@]1(C)[C@@H](C(=O)N2CCOCC2)C[C@H](CC(=O)NCCC2=CCCCC2)C(=O)N1CC3,x,0,1,x,x,x
C=C(C)CSc1nc2sc3c(c2c(=O)n1C1CCCCC1)CCN(C)C3,-6,-3,0,-1,x,x
C[N+]1(C2CCC3CCCC2C3O)CCCCC1 (stereo not drawn),-3,65*,21,0,68*,4
CC(=O)Nc1nc2c(ccc3ccccc32)s1,0,49*,9,0,13,x
CCOC(=O)C1=C(COC(=O)/C=C/c2ccco2)NC(=O)NC1C (stereo not drawn),2,48*,5,1,44*,4
N#CCC(=O)Nc1ccc(C(=O)OCC(=O)Nc2ccc3ccccc3c2)cc1,4,23,-10,0,x,x
O=C(/C=C/c1ccco1)N1CCN(S(=O)(=O)c2ccccc2)CC1,0,41*,14,2,29,x
Cc1c2ccccc2cc(Cc2ccccc2)[n+]1C,-2,43*,8,-1,60*,-3
CCSC1=NC(=O)/C(=C2/C=Cc3ccccc3N2CC)S1,2,40*,21,0,18,x
CCN1CCN(c2ccccc2NC(=O)c2ccc(-n3cccn3)cc2)CC1,-2,46*,9,0,28,x
O=C(COC(=O)c1ccccc1O)NCC1COc2ccccc2O1 (stereo not drawn),0,-3,-7,0,x,x
COc1cccc(/C=C/C(=O)Nc2ccc3nc4n(c(=O)c3c2)CCCC4)c1OC,-2,0,-3,0,x,x
CSc1nn2cc(CCN3CCOCC3)c(-c3ccc(F)cc3)nc2c1C#N,0,2,-6,0,x,x
CN1CCN(S(=O)(=O)c2cccc(C(=O)Nc3cc(Cl)ccc3N3CCOCC3)c2)CC1,7,51*,8,0,31*,3
C=CC#CC1(O)CC(C)[N+](C)(C)CC1C (stereo not drawn),1,56*,28,2,71*,-1

# Screening data: PubChem, several laboratories
